# Screening data (PubChem BioAssay)
# Hits are enriched below; roughly 3.6% of the tested compounds scored in any of these assays.
# LMP1 NFkB inh = EBV LMP1-driven NF-kappaB luciferase reporter inhibitors, primary screen, cell-based, luminescence, single point; LMP1-induced NF-kappaB luciferase reporter cells; inhibition, % at 12.5 µM; 350,000 tested, 0.69% active; AID 504558, 2011; in the data active = inhibition above about 41%;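 note: 0% = neutral control wells and 100% = reference inhibitor control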
# LGR2 inh = inhibitors of bursicon-induced LGR2 CRE-luciferase signal, primary screen, cell-based, HEK293, CRE-luciferase reporter, bursicon stimulation; AID 720647, 2013; inhibition, % at 9.99 µM; Drosophila bursicon receptor LGR2 (rickets); bursicon-stimulated, 4 h; 380,000 tested, 0.35% active;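 active = drop in luminescence signal, shown as inhibition above about 50% in the replicate tests, limit read from the data, passing the limit was not always enough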;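 note: agonist challenge used bursicon conditioned medium at about half maximal strength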
# TROY NFkB inh = inhibitors of TROY-driven NF-kB signaling, primary screen, Q293 LMP1-TROYcd cells, NF-kB luciferase, uHTS | Q293 LMP1-TROYcd NF-kB luciferase reporter, 4 h | inhibition, % at 10 µM | 360,000 tested, 0.98% active;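 active = compounds whose plate-normalised and pattern-corrected inhibition of the luciferase reporter signal at the single screening dose is 50% or more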
# HSF-1 act = HSF-1 activators, primary screen, NIH3T3-HGL cells, MG132 stress, luminescence, single point; NIH3T3-HGL HSF-1 luciferase reporter, 8 h; 100% = twice DMSO control signal; activation, % at 9 µM; 300,000 tested, 1.7% active;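 active = mean replicate activation of at least 50% with a set share of replicates each reaching 50%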;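 note: 0% = median of the neutral control wells and 100% = twice that signal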
# TWEAK Fn14 block = inhibitors of TWEAK-Fn14 signaling, primary screen, luciferase reporter cells, uHTS. 360,000 tested, 2% active. inhibition, % at 10 µM. TWEAK-stimulated Fn14 reporter cells, luciferase luminescence, 8 h. AID 1159606, 2016; in the data active = inhibition above about 50%
# HSF1 inh = HSF1 inhibitors in luciferase reporter cells, primary screen, cell-based, NIH3T3, luminescence; NIH3T3-HGL HSE-luciferase, MG132-induced, luminescence 8 h; active compounds read low; activity change, negative = inhibition, % at 7.5 µM (by protocol); 300,000 tested, 0.77% active;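 active = more than half of replicate wells show activity change below -50%, luminescence cut by over half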;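 note: luciferase reports HSF-1 transcriptional activity via heat shock element; 0% = median of DMSO wells and -100% = zero luminescence signal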
# Active calls of the source: *; ? = inconclusive; . = not tested or not shown.
SMILES,LMP1 NFkB inh,LGR2 inh,TROY NFkB inh,HSF-1 act,TWEAK Fn14 block,HSF1 inh
CC(C)(C)c1ccc(/C=C/C(=O)NC2=NCCS2)cc1,-37.0,.,53.4*,-19.0,50.4*,-11.2
CN1C(=O)c2cc(NC(=O)C3CC3)ccc2OC[C@@H]2O[C@H](CC(=O)O)CC[C@@H]21,.,15.6,.,.,.,.
Cc1ccc(C(=O)OCn2ncc(Cl)c(Cl)c2=O)cc1,89.2*,.,68.1*,-94.7,105.6*,-93.6*
Cc1ccc(C)c(Cn2nnc3c(=O)[nH]c(C4CCCN(C(=O)c5cccs5)C4)nc32)c1 (stereo unspecified),1.2,0.5,4.8,18.1,20.6,10.5
Cc1cc(C)cc(NC(=O)Nc2ccc3ccccc3n2)c1,-11.4,0.2,-4.7,6.2,-21.4,-0.7
Cc1c(C)n(CCc2ccccc2)c2ncnc(NCCCO)c12,-37.5,-72.8,-72.5,31.6,6.8,12.2
O=C(C1=C[C@@H](c2ccc3c(c2)OCO3)C[C@@H](OCCCCO)O1)N1CCN(Cc2ccc3c(c2)OCO3)CC1,-3.7,-0.3,-4.7,7.1,0.3,3.5
CC(=O)NC(c1cccs1)c1cc(F)c2cccnc2c1O (stereo unspecified),53.2*,13.6,2.3,.,16.8,.
CC(C)=CCC/C(C)=C/CNC(=O)C[C@H]1C[C@H](C(=O)N(C(C)C)C(C)C)[C@@]2(C)c3[nH]c4ccc(Cl)cc4c3CCN2C1=O,6.4,-2.1,7.3,.,55.9*,.
CCOC(=O)c1sc(NC(=O)Nc2ccc(Cl)cc2)cc1C,1.4,.,18.2,-8.5,66.7*,6.7
Cc1ccc(-c2nc(C)c(C(=O)O)s2)cc1,-44.4,?,-16.8,38.9,62.8*,16.1
CC(=O)c1ccc(NC(=O)CN2CCOCC2)cc1,4.5,-9.8,-2.6,2.6,109.6*,-0.8
O=C(NCCc1ccccc1)c1ccc2c(=O)[nH]c3c(C(=O)NCC4CCCO4)sc(=S)n3c2c1 (stereo unspecified),1.1,-8.5,3.5,15.0,-3.4,12.0
O=C(Nc1ccc2nc3n(c(=O)c2c1)CCCCC3)c1c(F)ccc([N+](=O)[O-])c1F,80.1*,0.2,86.1*,-6.8,106.0*,-2.8
COCC(=O)Nc1ccc2c(c1)C(=O)N(C)C[C@@H](OC)[C@H](C)CN(Cc1cccc(F)c1)[C@H](C)CO2,.,-2.8,.,.,.,.
CCCC#Cc1ccc2c(c1)O[C@H](CN(C)C(=O)CN(C)C)[C@H](C)CN([C@H](C)CO)S2(=O)=O,.,-8.3,.,.,.,.
CCN(CC)c1ccc(C(NC(=O)C(C)C)c2ccc3cccnc3c2O)cc1 (stereo unspecified),71.6*,.,5.9,.,-9.4,.
COCC(=O)N1CCCCN2[C@H](CO)[C@H](c3ccc(-c4cccc(C)c4)cc3)[C@@H]2C1,.,61.5*,.,.,.,.
CS(=O)(=O)Nc1ccc2c(c1)[C@H]1C[C@H](CC(=O)NCc3ccc(Oc4ccccc4)cc3)O[C@@H](CO)[C@H]1O2,.,13.6,.,.,.,.
O=S(=O)(NC(=NC1CCCCC1)c1ccccc1F)c1ccccc1,2.4,0.3,-7.0,-0.9,63.3*,-3.9
C/C=C1\COC(C(=O)NCCN2CCCC2)(C(F)(F)F)C=C1C=C1CCCCC1 (stereo unspecified),-5.6,.,-12.5,0.1,-7.3,-4.2
Nc1c(C(=O)NCCN2CCOCC2)c2nc3ccccc3nc2n1CCc1ccccc1F,10.1,.,15.8,48.7,15.8,32.9
CC1(C)C=C2C(=NN(c3ccccc3)C(N)=C2C#N)CO1,-2.6,-7.1,-3.5,-78.1,-7.3,-70.9*
COc1ccc(C(=O)CC(=O)C(=O)Nc2cc(OC)c(OC)c(OC)c2)cc1,2.0,-2.8,-10.1,77.2*,-2.9,42.7
Nc1ccn([C@@H]2O[C@H](CO)[C@@H](O)C2O)c(=O)n1 (stereo partly specified),46.7*,27.5,22.7,1.3,-43.8,11.7
SMILES,LMP1 NFkB inh,LGR2 inh,TROY NFkB inh,HSF-1 act,TWEAK Fn14 block,HSF1 inh
Cc1ccc(/C=C/C(=O)Nc2nccs2)o1,-16.5,-20.0,-11.9,62.3*,-19.1,33.1
COc1ccc(NC(=O)/C(Cl)=C(/Cl)S(=O)Cc2ccccc2Cl)cn1 (stereo unspecified),88.7*,.,.,.,.,.
Cc1noc(C)c1NC(=O)N(C)C[C@H]1Oc2c(NC(=O)C3CCOCC3)cccc2C(=O)N([C@@H](C)CO)C[C@H]1C,.,-10.0,.,.,.,.
Fc1ccccc1/C=N/n1cc(-c2ccccc2)[nH]c1=S,-5.6,-34.4,23.4,3.2,-0.9,9.4
O=C(NCCn1cc(SCc2ccccc2)c2ccccc21)c1c(F)cccc1F,3.5,2.5,22.1,-33.5,50.3*,-18.3
Cn1c(CCN2CCCCC2)nc2cc(NC(=O)COc3ccccc3)ccc21,12.3,11.8,-13.7,57.9*,-6.8,53.7
O=C(c1cccc(F)c1)N1CC2(C1)[C@H](c1ccccc1)[C@H](CO)N2C(=O)C1CCCC1,.,14.6,.,.,.,.
C[C@@H]1CCCCO[C@@H](CN(C)C(=O)Nc2ccc(F)cc2)[C@H](C)CN([C@@H](C)CO)C(=O)c2cc(NC(=O)CCC(F)(F)F)ccc2O1,.,10.2,.,.,.,.
O=C(O)c1cc([N+](=O)[O-])c(NCCC2=CCCCC2)c([N+](=O)[O-])c1,-0.4,-5.7,-3.2,58.9*,14.1,20.3
Cn1c(-c2sc3cc(C(F)(F)F)cnc3c2-c2cccnc2)n[nH]c1=S,-11.7,-5.2,4.3,-88.0,8.0,-85.4*
CC1=CC(C)(C)Nc2ccc(OC(=O)CN3C(=O)c4ccccc4C3=O)cc21,1.4,.,32.6,-9.9,89.2*,-0.1
C=CCc1cccc(CNc2nc3ccccc3n2CCN2CCOCC2)c1O,-18.2,.,-0.8,117.6*,17.5,87.7
CO[C@@H]1CN(C)C(=O)c2cc(NC(=O)C3CCC3)ccc2OC[C@@H](C)N(C(=O)c2ccccc2)C[C@H]1C,.,-3.4,.,.,.,.
O=C(O)C1CSC(c2ccc(O)c([N+](=O)[O-])c2)N1 (stereo unspecified),-5.5,-2.9,-15.4,.,-4.8,.
O=C(Nc1ccccc1)Nc1ccccn1,-16.8,.,-55.0,38.3,-20.0,20.4
C[C@@H]1CCCCO[C@@H](CN(C)C(=O)Nc2ccc3c(c2)OCO3)[C@H](C)CN([C@H](C)CO)C(=O)c2cc(NS(=O)(=O)c3cn(C)cn3)ccc2O1,.,-1.6,.,.,.,.
COC(=O)c1cnc(SCc2ccc(Cl)cc2)n1C,-15.3,-45.4,-54.2,69.3*,-0.3,51.5
COc1ccc(CC(=O)NCc2ccccc2)cc1OC,-13.3,2.1,-14.5,-1.7,3.1,-3.7
O=[N+]([O-])CC(c1ccccc1)c1c[nH]c2ccccc12 (stereo unspecified),.,5.6,4.7,10.9,2.2,1.5
CC1(Cc2ccc(OC(F)(F)F)cc2)C(=O)Nc2ccc(S(=O)(=O)NC3CCCCC3)cc21 (stereo unspecified),.,?,52.2*,.,78.1*,.
FC(F)(F)c1cccc(NC(=S)NCc2ccc(Cl)cc2)c1,-3.9,-9.4,59.6*,6.9,56.6*,10.8
C[C@@H]1CCCCO[C@@H](CN(C)C)[C@H](C)CN([C@@H](C)CO)C(=O)c2cc(NC(=O)NC3CCCCC3)ccc2O1,.,2.4,.,.,.,.
